HTR5A inv ctr = HTR5A inverse agonism, opioid heterodimer counter-screen | 340,000 tested, 0.083% active | inhibition, % at 9.3 µM | P47898 | HTR5A cell line, luminescence | AID 504634; in the data active = inhibition mostly above about 23%, no sharp cut-off; inactive = mostly below about 18%;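 note: 0% = cells with DMSO and 100% = no-cell wells with DMSO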
HTR5A ag = activates human HTR5A in OPRM1-OPRD1 agonist counter-screen; HTR5A agonist assay, luminescence, cell-based; activation, % at 9.3 µM; P47898; AID 504692; 340,000 tested, 0.61% active; in the data active = activation mostly above about 9.5%, no sharp cut-off; inactive = mostly below about 7.6%;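 note: 0% = cells with vehicle only and 100% = reference agonist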
MOR-DOR ag = OPRM1-OPRD1 heterodimerization agonism. P35372+P41143. cells, luminescence. activation, % at 9.3 µM. 340,000 tested, 0.3% active. AID 504326; in the data active = activation above about 18%;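 note: 0% = vehicle-treated cells and 100% = reference agonist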
m5-HT2A agonist = mouse HTR2A agonism via beta-arrestin recruitment. P35363. CHO-K1 mHTR2A beta-arrestin complementation, luminescence; percent of 30 µM serotonin response. activation, % at 7.6 µM. 360,000 tested, 0.66% active;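 active = activation above a run cutoff, the mean activation of all tested compounds plus 3 SD, cut at about 14% in these data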;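 note: 0% = plate median of compound wells and 100% = 30 µM serotonin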
Target sequence (P35363 whole entry, looked up): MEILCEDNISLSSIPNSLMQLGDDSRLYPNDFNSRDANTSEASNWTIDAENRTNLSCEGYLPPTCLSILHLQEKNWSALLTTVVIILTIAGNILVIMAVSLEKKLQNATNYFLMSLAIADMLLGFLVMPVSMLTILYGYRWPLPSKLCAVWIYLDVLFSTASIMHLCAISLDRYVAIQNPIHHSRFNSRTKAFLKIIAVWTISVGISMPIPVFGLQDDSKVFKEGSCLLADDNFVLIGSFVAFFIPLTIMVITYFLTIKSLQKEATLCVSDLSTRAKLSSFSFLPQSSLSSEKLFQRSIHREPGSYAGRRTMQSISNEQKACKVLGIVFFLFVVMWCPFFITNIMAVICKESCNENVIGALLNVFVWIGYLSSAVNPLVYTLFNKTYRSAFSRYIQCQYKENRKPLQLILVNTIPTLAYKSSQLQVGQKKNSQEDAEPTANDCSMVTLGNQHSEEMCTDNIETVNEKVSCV
OPRM1-OPRD1 inv = mu-delta opioid heterodimer inverse agonism; cell-based MOR-DOR heterodimer luminescence; P35372+P41143; 340,000 tested, 0.21% active; AID 504357; inhibition, % at 9.3 µM; in the data active = inhibition above about 22%, passing the limit was not always enough;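 note: 0% = cells with DMSO and 100% = wells without cells with DMSO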
MOR-DOR inv conf = confirmation of human OPRM1-OPRD1 heterodimerization inverse agonists; shares compounds with OPRM1-OPRD1 inv; cells expressing OPRM1/OPRD1 heterodimer, luminescence; inhibition, % at 9.3 µM; 580 tested, 20% active; AID 504900; in the data active = inhibition above about 32%;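 note: 0% = cells with DMSO and 100% = wells lacking cells with DMSO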
HTR5A inv count = inverse agonist of human HTR5A in OPRM1-OPRD1 counter-screen; shares compounds with OPRM1-OPRD1 inv; HTR5A-expressing cells, luminescence, inverse agonism; inhibition, % at 9.3 µM; 580 tested, under 10 active; call rule not given here;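 note: 0% = cells with DMSO and 100% = no-cell wells with DMSO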
* hit, by the source's call; i = inactive; . = not tested or not shown. Most compounds without a hit are left out; they make up all but 1.6% or so of the library.

SMILES	HTR5A inv ctr	HTR5A ag	MOR-DOR ag	m5-HT2A agonist	OPRM1-OPRD1 inv	MOR-DOR inv conf	HTR5A inv count
CCc1nc2c(OCCC3CCCCC3)cccn2c1N(C)C(=O)C(C)C	.	.	.	-3	.	.	.
COc1ccc2c(c1)C(=O)C1(CC2)OC1c1cccnc1 (stereo not drawn)	.	.	.	2	.	.	.
COc1ccccc1N(/N=C1\Sc2ccccc2C1=O)C(C)=O	17	-9	-15	-3	75*	-18	-6
O=C(c1ccccc1)c1ccc(OCC(O)CNC2CCCc3ccccc32)cc1 (stereo not drawn)	-5	1	3	-1	-14	.	.
CCOc1ccc(N=C2C(=O)N(CN3CCOCC3)c3ccccc32)cc1	16	-5	-16	0	67*	49*	-9
CCC(C)Nc1nc(-c2ccccn2)nc2ccccc12 (stereo not drawn)	6	-2	-3	-8	17	.	.
O=c1c2cc(Br)ccc2[nH]c(=S)n1Cc1ccccn1	2	-1	-11	-3	64*	-93	-20
c1ccc2c(-c3ccc4nncn4c3)cncc2c1	.	.	.	1	.	.	.
O=C(C(=O)c1cccnc1)c1cccnc1	13	-3	-7	1	36*	i	2
CCCCC(=O)NC(=S)NNC(=O)CCc1ccccc1	25	-8	-8	-3	39*	16	5
CCCCNC(=O)C1(C)CCN1C(=O)c1cccc(OC(F)(F)F)c1 (stereo not drawn)	.	.	.	3	.	.	.
Cc1ccc(SCc2cc(=O)[nH]c(N3CCN(Cc4ccc5c(c4)OCO5)CC3)n2)cc1	11	-4	0	4	-2	.	.
CCC(=O)OCCNc1cc(Sc2nccn2C)c2nonc2c1[N+](=O)[O-]	15	-4	-8	-3	42*	-47	-10
O=C(NNc1ccc(Cl)cc1)c1sccc1Cl	10	-5	-9	-1	47*	1	13
c1cncc(-c2nnc(-c3cccnc3)nn2)c1	18	-7	-15	0	86*	-33	18
O=C1NC(c2ccc(Br)cc2)Nc2ccccc21 (stereo not drawn)	3	-1	-3	0	12	.	.
CN(C1=C(NC(=O)c2ccc(Cl)cc2)C(=O)c2ccccc2C1=O)c1ccccc1	19	-2	-6	-2	39*	-19	-9
CC(=O)NCC1CCCN(Cc2cn(-c3ccccc3)nc2-c2ccc3c(c2)OCO3)C1 (stereo not drawn)	-5	2	-2	-5	10	.	.
CC(C)(C)C1CCC(=NNC(=O)c2cc3c(s2)CCCC3)CC1 (stereo not drawn)	-2	2	2	-3	-10	.	.
O=C(CN1C(=O)C(=O)c2ccccc21)NCCc1ccccc1	25	-9	-11	-1	56*	9	11
Cc1cccc(C)c1NC(=S)NNc1ncc(C(F)(F)F)cc1Cl	17	-3	-5	0	32*	-49	-11
O=C(CNc1ccccc1C(=O)O)c1ccccc1	16	-6	-14	3	71*	-24	1
O=C1NC(Cc2ccccc2)c2nc3ccc(Cl)cc3c(=O)n2-c2ncccc21 (stereo not drawn)	.	.	.	-7	.	.	.
Cc1cccc(OCCN2C(=O)c3ccccc3C2=O)c1	-22	2	3	2	-16	.	.
Cc1ccc2c(c1)Oc1ccc([N+](=O)[O-])cc1C(=O)N2	9	-4	2	-6	-11	.	.
CCOc1ccc(NC(=O)Nc2ccc3c(c2)N(C)C(=O)CS3)cc1	-9	3	2	-1	-8	.	.
COC(=O)C[C@H]1C=C[C@@H](NC(=O)Nc2c(C)noc2C)[C@@H](CO)O1	.	.	.	-3	.	.	.
Cc1ccccc1NC(=S)NNc1ncc(C(F)(F)F)cc1Cl	26	-7	-8	-4	46*	33*	15
Cn1c(N=Nc2ccccc2)nc2ccccc21	-17	7	-10	0	43*	-25	-13
CCC(=O)N1CCN(c2ccc(NC(=O)c3cc4ccccc4o3)cc2Cl)CC1	-19	5	5	10	-21	.	.

Bioassay records deposited in PubChem BioAssay by The Scripps Research Institute Molecular Screening Center.
